Most compounds without a hit are left out; they make up all but 3% or so of the library.
Insulin prom inh: inhibitors of insulin promoter-driven GFP, primary screen, imaging, TRM-6 cells (human fetal islet line), eGFP reporter, cell count; AID 1273, 2008; reporter expression induced with tamoxifen; inhibition, % at 2 µM; 130,000 tested, 0.9% active;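 active = inhibition above the mean plus 3 SD, with well images judged a real hit on visual review, cut at about 60% in these data, passing the limit was not always enough; inconclusive = inhibition over the cutoff but images rejected on review; inactive = inhibition not above the cutoff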
ROMK mod: ROMK potassium channel modulators, primary screen, cell-based, thallium flux, MLSMR library | ATP-sensitive inward rectifier potassium channel 1 (Homo sapiens), P48048 | Tet-inducible ROMK, thallium flux fluorescence; actives lie on both sides | B-score at 10 µM | 130,000 tested, 2% active | AID 1918, 2009;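 active = signal ratio slope over the read window, or its plate-corrected B-score, at least 3 SD from the plate mean, either direction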;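 also: B-score of the F/F0 ratio slope over 7 to 12 s after thallium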
Target sequence (P48048 whole entry, looked up): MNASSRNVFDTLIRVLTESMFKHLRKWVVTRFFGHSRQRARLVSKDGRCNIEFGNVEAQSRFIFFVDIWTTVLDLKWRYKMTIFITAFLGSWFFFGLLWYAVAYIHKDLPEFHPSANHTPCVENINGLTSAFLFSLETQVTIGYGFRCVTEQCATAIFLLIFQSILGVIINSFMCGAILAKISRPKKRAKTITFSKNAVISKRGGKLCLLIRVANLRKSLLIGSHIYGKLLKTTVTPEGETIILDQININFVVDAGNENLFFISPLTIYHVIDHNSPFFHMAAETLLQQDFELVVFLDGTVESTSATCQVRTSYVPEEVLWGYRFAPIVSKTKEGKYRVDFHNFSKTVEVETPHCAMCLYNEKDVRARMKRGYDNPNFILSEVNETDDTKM
sdo1 growth: growth rescue of sdo1-depleted yeast, primary screen, S. cerevisiae, bone marrow failure model. S. cerevisiae sdo1-depleted JHY4D growth rescue, OD600 30 h; stronger effect = higher value; pdr5 snq2 efflux-pump mutant strain. z-score at 10 µM. 140,000 tested, 0.21% active. AID 817, 2007;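 active = z-score above 3 at both the 24 hr and the 30 hr optical density reads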;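 also: z-score against mean and SD of all compound wells on the same plate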
Measles CPE: compounds protecting cells from measles virus cytopathic effect, primary screen, measles RdRp inhibitor project, single point, MLSMR library, absorbance; Measles virus-infected cells, CPE protection; protection (pct of control), % at 4 µM; 140,000 tested, 1.5% active; AID 841, 2007; in the data active = protection mostly above about 24%, no sharp cut-off; inactive = mostly below about 26%
ROMK retest: ROMK channel modulator hit retest, confirmation, cell-based, thallium flux, duplicate, resupplied hits | fluorescence ratio; stronger effect = lower value | normalized thallium flux (F/F0 slope) at 10 µM | shares compounds with ROMK mod | AID 1917, 2009 | 3,000 tested, 54% active;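 active = Flux at 10 µM at least 3 SD below or above vehicle control mean in one or both replicates; inconclusive = no clear call, values can overlap the other calls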
Numbers without * were called inactive; u = inconclusive; x = not tested or not shown.

SMILES | Insulin prom inh | ROMK mod | sdo1 growth | Measles CPE | ROMK retest
CC(=O)C1=C(O)C(=O)N(CCCn2ccnc2)C1c1ccc(C)cc1 (configuration not stated) | -70.0 | x | 0.71 | 9.8 | x
CC(NC(=O)CN(C)Cc1cccs1)c1ccccc1 (configuration not stated) | x | 1.77 | x | x | x
CCCn1c(=N)n(CC(=O)c2ccc([N+](=O)[O-])cc2)c2ccccc21 | -46.1 | -4.36* | x | x | 0.0716
CC(=O)Nc1ccc(NC(=O)CN(C)CC(=O)Nc2ccccc2Br)cc1 | x | 0.952 | x | x | x
CSc1cccc(CN2CCC(CO)(Cc3cccc(C(F)(F)F)c3)CC2)c1 | x | -3.51* | x | x | 0.0628*
O=C(Nc1ccccc1SCC1CSc2nc3ccccc3c(=O)n21)c1ccccc1Cl (configuration not stated) | -13.6 | x | 0.04 | 4.3 | x
O=C(O)CCSc1nnc(SCC(=O)NCC(F)(F)F)s1 | -9.1 | 0.0372 | 1.54 | 10.2 | x
N#Cc1cc2cc3c(cc2nc1SCC(=O)OC1CCCCC1)OCO3 | 32.4 | x | -1.26 | 10.6 | x
O=C(ONc1ccc(N=NC(=O)c2ccccc2O)cc1)c1ccccc1 | -18.6 | x | -0.1 | 2.5 | x
CCCc1nnc(N2C(=O)c3cccc4cccc(c34)C2=O)s1 | -46.9 | 2.32* | -0.71 | 5.3 | 0.0802
CC(C)(C)NC(=O)NCc1cccnc1 | x | -0.152 | x | x | x
COC(=O)c1[nH]c2cccc(OC)c2c1NC(=O)CN1CCN(c2cccc(OC)c2)C(C)C1 (configuration not stated) | 12.1 | 0.754 | -0.09 | 23.2 | x
Cc1cc(=O)[nH]c(S/C=C/c2ccccc2)n1 | -76.2 | x | -0.48 | 32.5 | x
CC1CCCN(c2ccc([N+](=O)[O-])cc2C(=O)c2ccccc2)C1 (configuration not stated) | -350.0 | 2.28 | -1.33 | 9.5 | 0.0903
C/C=C/c1c(F)c(F)c(Oc2ccc(C(=O)O)cc2)c(F)c1F | 41.4 | 3.8* | -0.23 | 3.1 | 0.0902
CC(=O)CSc1nc2cc3c(cc2cc1C#N)OCCO3 | -346.1 | -3.26* | x | x | 0.0543*
Cc1cc(/C=N/NC(N)=S)c(C)n1-c1ccc(Cl)cc1 | 46.1 | 1.7* | -2.12 | 1.6 | 0.091
Cc1ccc(N=C2SC(C(=O)Nc3ccc(OC(F)(F)F)cc3)C(N)=C2C(=O)Nc2c(C)cc(C)cc2C)cc1 (configuration not stated) | x | 0.0246 | -0.12 | 8.0 | x
Cc1noc(NS(=O)(=O)c2ccc(N/C=C\C(=O)c3ccc(Br)cc3)cc2)c1C | 7.1 | 6.02* | x | x | 0.0987*
COc1cc(C(=O)OCCNC(=O)c2ccncc2)cc(OC)c1OC | x | x | 0.38 | 29.1 | x
Cc1cc(/C=N/NC(=O)c2ccsc2)c(C)n1-c1cnccn1 | 0.0 | 0.188 | x | x | 0.0777
O=C(NC(=S)N1CCOCC1)c1ccc([N+](=O)[O-])cc1 | x | 0 | 1.1 | 5.7 | x
O=S(=O)(Nc1nc2ccccc2nc1-[n+]1cccc(N=C([O-])c2ccccc2Cl)c1)c1ccccc1 | x | x | x | x | 0.0529*
Cc1c(Cl)cccc1NS(=O)(=O)c1ccc2c(c1)C1C=CCC1C(c1ccc(C(=O)O)cc1)N2 (configuration not stated) | x | 0.552 | x | x | x
CCOc1cc(C2C(C#N)=C(N)OC(C)=C2C(C)=O)c(Br)c(Br)c1OC(C)C (configuration not stated) | -31.4 | -3.58* | -1.63 | 4.0 | 0.0788
SMILES | Insulin prom inh | ROMK mod | sdo1 growth | Measles CPE | ROMK retest
CCCCCCCC1CC(CSC(=N)N)OC1=O (configuration not stated) | 30.6 | -4.97* | 0.35 | 5.3 | 0.0575*
COCCCNC(=O)c1ccc(C(=O)NCCCOC)cc1 | -45.5 | x | -1.07 | 5.0 | x
O=c1c2ccccc2c(/C=N/c2nnc(Cc3ccccc3)s2)c(O)n1-c1ccc(Cl)cn1 | -6.2 | -4.34* | 0.08 | 6.5 | 0.06*
c1ccc2c(c1)OCCOCCOCCOCCOCCOc1ccccc1OCCOCCOCCO2 | x | -4.8* | -0.86 | 14.7 | 0.0418*
O=C(Cc1ncc(C(F)(F)F)cc1Cl)NCCc1ccccc1 | -9.1 | -0.369 | x | x | x
Cc1ccc(S(=O)(=O)N[C@H](C(=O)OCC(=O)N2N=C(c3ccc(Cl)cc3)CC2c2ccco2)C(C)C)cc1 (some centres not stated) | 13.3 | 0.0501 | -0.19 | 9.9 | x
CC1(C)CC(=O)C2=C(C1)OC1OC(=O)CC21C (configuration not stated) | x | 1.39* | x | x | 0.0908
Cc1ccc(NC(=O)Cc2ncc(C(F)(F)F)cc2Cl)cc1Cl | -9.1 | x | -0.83 | 8.5 | 0.0675*
c1ccc(-c2nc(NCCCn3ccnc3)c3ccccc3n2)cc1 | 42.9 | -3.63* | x | x | 0.0601*
Cc1cccc(CNC(=O)CCc2nnc(C3CCCCC3)o2)c1 | x | -0.0925 | x | x | x
O=[n+]1c2c(n([O-])c3cc(F)c(N4CCCC4)cc31)CCCC2 | x | -6.33* | 0.45 | 18.8 | 0.0433*
COc1ccc(CCNC(=O)COC(=O)c2ccc(N3CCCC3=O)cc2)cc1 | -28.6 | 1.44* | x | x | 0.0709
CN1C(=O)c2ccccc2C(C(=O)O)C1c1cccc(Cl)c1 (configuration not stated) | 0.0 | 1.57* | 0.65 | 11.1 | 0.0773
CCOC(=O)c1cc2ccccc2n1CCN(CC)CC | -77.8 | 4.96* | 0.06 | 15.2 | u
CCCCCOC(=O)c1[nH]c2c(c1C)C(=O)CC(c1ccco1)C2 (configuration not stated) | -36.6 | 2.12 | 0.39 | 0.2 | 0.0852
COC(=O)c1cc(NS(=O)(=O)c2ccc(NCc3cccnc3)c([N+](=O)[O-])c2)cc(C(=O)OC)c1 | x | x | 1.1 | 6.1 | x
COc1cc(/C=C2\C(C)=C(C#N)c3nc(N)c(C#N)c(C)c32)ccc1OCC(=O)O | x | 0.824 | x | x | x
CC1CCC(C(C)C)C(OC(=O)C[n+]2cccc(C(N)=O)c2)C1 (configuration not stated) | -60.0 | x | 0.35 | 2.8 | x
CCN1CCS/C1=C\C=C\C1=[N+](CC)CCS1 | x | x | x | x | u
O=C(O)C(Cc1c[nH]c2ccccc12)NS(=O)(=O)c1cccc2nsnc12 (configuration not stated) | x | -0.441 | -0.34 | 5.8 | x
CCOc1ccc2oc(C(=O)NCC(C)(C)CN(C)C)c(C)c2c1 | x | 0.898 | x | x | x
CCOc1ccc(N2C(=O)CC(SC(=NC)Nc3ccc(F)cc3)C2=O)cc1 (configuration not stated) | 13.5 | x | -1.35 | 14.2 | x
CC(C)(C)C(=O)Cn1c(=N)n(Cc2ccccc2Cl)c2ccccc21 | -3.3 | -2.34 | -2.03 | 10.3 | x
COc1ccc(-c2cn3cccnc3n2)cc1NS(=O)(=O)c1ccccc1 | x | -0.127 | x | x | x
c1nnc(NC2=NCCC2)s1 | 50.0 | 1.55* | 0.23 | 6.8 | 0.0784
SMILES | Insulin prom inh | ROMK mod | sdo1 growth | Measles CPE | ROMK retest
CCOc1cc(N2CCOCC2)c(OCC)cc1NC(=O)COC(=O)c1cccc2ccccc12 | x | x | -0.47 | 4.2 | x
COc1ccc(-n2c(O)c(/C=N/NS(=O)(=O)c3ccc(C)c([N+](=O)[O-])c3)c3ccccc3c2=O)cc1OC | -70.6 | -3.28* | x | x | u
Cc1ccc(-c2csc(NC(=O)C[n+]3cc(-c4ccccc4)n4c3CCC4)n2)cc1 | x | -6.15* | x | x | 0.0601*
O=C1c2[nH]nc(-c3ccccc3O)c2C(c2cccc(Cl)c2)N1CC1CCCO1 (configuration not stated) | x | -2.42* | -0.79 | 11.4 | 0.0521*
COc1cc(CN2CCN(C(=O)CC(C)C)CC2)cc(OC)c1OC | 3.2 | x | 0.95 | 2.4 | 0.0943
O=C(O)c1ccc(Cn2cnc3sc4c(c3c2=O)CCCC4)cc1 | x | -0.588 | x | x | x
O=C(COC(=O)C1CC2C=CC1C2)Nc1cccc(S(=O)(=O)N2CCOCC2)c1 (configuration not stated) | x | x | x | x | 0.0869
COc1ccc(-c2c[n+](CC(=O)OC3CC(C)CCC3C(C)C)c3n2CCC3)cc1 (configuration not stated) | x | x | x | x | 0.0507*
CC(=O)Nc1ccc(S(=O)(=O)NCCSCc2ccc(Cl)cc2Cl)cc1 | -11.5 | x | 0.01 | 3.2 | x

Source: PubChem BioAssay
